The target in the test is Genome polyprotein (Poliovirus type 1 (strain Mahoney)) (UniProt P03300). The test can be described thus: inhibitors of poliovirus polymerase RNA elongation – biochemical, fluorescence polarization, total intensity, primary screen (AID 588519). On z-score: compound at 16.7 µg/mL. Conditions: stronger effect = lower value; for % elongation: compound at 16.7 µg/mL; for z-score: measured here: FP z-score.
Where [1] appears, read: measured here: total intensity read-out.

Among all 150,000 compounds or so, about 1,000 (0.67%) were called active. No stated cut-off is given here; in the data, active means % elongation below about 90%; inactive means the rest, inconclusive results apart. For the sample, actives were picked, then their nearest neighbours and some compounds at random.

Genome polyprotein (Poliovirus type 1 (strain Mahoney)), sequence (P03300 1749-2209 limits assumed): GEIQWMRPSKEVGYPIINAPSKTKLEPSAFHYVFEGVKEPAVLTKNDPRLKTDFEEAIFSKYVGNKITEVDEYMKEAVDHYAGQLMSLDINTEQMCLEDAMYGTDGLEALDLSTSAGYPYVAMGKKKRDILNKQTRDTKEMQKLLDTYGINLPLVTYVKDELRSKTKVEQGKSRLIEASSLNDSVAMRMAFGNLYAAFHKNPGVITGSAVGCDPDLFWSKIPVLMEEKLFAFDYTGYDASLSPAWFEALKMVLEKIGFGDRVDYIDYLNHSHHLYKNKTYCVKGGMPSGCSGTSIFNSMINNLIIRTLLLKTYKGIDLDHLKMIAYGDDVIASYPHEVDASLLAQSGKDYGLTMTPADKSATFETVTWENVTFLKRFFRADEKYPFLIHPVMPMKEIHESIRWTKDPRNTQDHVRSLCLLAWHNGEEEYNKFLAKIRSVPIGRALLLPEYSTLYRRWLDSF

Take `COC(=O)C1=CN(CCc2ccccc2)C=C(C(=O)OC)C1C(=O)OC`: the % elongation is 107% (inactive) and the z-score worked out at 0.6. The % elongation under setting [1] is 108%.
For `CCOC(=O)C1=C(C)NC(=O)NC1c1ccccc1` (stereo not given), in that order: 101% (inactive), -0.1 and 102%.
For `CC(=O)Nc1ccc(NC(=O)C(C)OC(=O)Cc2c[nH]c3ccccc23)cc1` (stereo not given) the same measures were 105% (inactive), 0 and 108%.
For `O=C(CSc1nc2c(c(=O)[nH]1)CN(Cc1ccc(F)cc1)CC2)Nc1ccccc1Cl` the same measures were -15% (active), -8.9 and 19%.
Turning to `CCOC(=O)c1cnc2c(C)cc(Cl)cc2c1NCCc1ccc(OC)c(OC)c1`, the % elongation is 104% (inactive) and the z-score was -0.4. The % elongation under setting [1] turned out to be 104%.
For `CC(C)(C)NCC(O)COc1c(Br)ccc2c1sc1nc3n(c(=O)c12)CCCCC3` (stereo not given), in that order: 69% (active), -4.7 and 96%.
For `O=C(O)c1ccc2nc[nH]c2c1`, in that order: 100% (inactive), -0.4 and 108%.
For `Cc1cc(C(=O)COC(=O)c2ccc(S(=O)(=O)NCc3ccco3)cc2)c(C)n1C`, in that order: 101% (inactive), -0.2 and 100%.
On to `Cc1cc(C)c2nc3nc(C)cc(C)c3c(N)c2c1`, for which the % elongation was 90% (active) and the z-score is -2.4. The % elongation under setting [1] stood at 76%.
For `Cc1ccc(CSc2oc(-c3cccs3)nc2S(=O)(=O)c2ccc(C)cc2)cc1`, in that order: 108% (inactive), 0.8 and 109%.
For `Cc1ccc2nc(C)cc(Nc3ccccc3)c2c1`, in that order: 101% (inactive), -0.1 and 105%.
For `COc1cc(/C=N/NS(=O)(=O)c2cc(C)ccc2C)cc(OC)c1O`, in that order: 104% (inactive), 0.3 and 124%.
For the compound `CC(=O)Nc1nc2ccccc2n1Cc1ccc(C)cc1`, the % elongation was 100% (inactive) and the z-score was -0.7. Besides, the % elongation under setting [1] turned out to be 102%.
For `O=S(=O)(c1cc(S(=O)(=O)C(F)(F)F)c(Cl)c(S(=O)(=O)C(F)(F)F)c1)C(F)(F)F`, in that order: 98% (inactive), -0.2 and 95%.
For `CN(C)/C=N/N=C(\Cc1nc2ccccc2[nH]1)c1ccccc1` the same measures were 102% (inactive), 0.2 and 106%.
On to `O=C(CSc1ccccc1)c1ccccc1`, for which the % elongation is 79% (active) and the z-score is -2.3. In addition, under setting [1], the % elongation was 75%.
Consider `CCOC(=O)C1=C(C)NC(=O)NC1c1c(Cl)nc2c(C)cccn2c1=O` (stereo not given), for which the % elongation was 104% (inactive) and the z-score was 0. Besides, the % elongation under setting [1] is 109%.
Consider `COC(=O)Cc1cnc(NC(=O)CSc2nc(C(C)C)cc(=O)[nH]2)s1`, for which the % elongation was 102% (inactive) and the z-score is 0.3. Besides, the % elongation under setting [1] stood at 100%.
Take `O=C(Nc1cccnc1)C(=O)c1c(O)[nH]c2ccccc12`: the % elongation is 101% (inactive) and the z-score is -0.1. Further, under setting [1], the % elongation was 105%.
`O=C(O)CN1C(=O)/C(=C2/OC(=O)c3ccccc32)SC1=S`: the % elongation was 101% (inactive) and the z-score is -0.1. For the same compound, the % elongation under setting [1] came to 99%.
For the compound `Cc1ccc2nc(CSc3nnc(-c4ccccc4)o3)cc(=O)n2c1`, the % elongation was 99% (inactive) and the z-score is -0.7. Moreover, the % elongation under setting [1] came out at 92%.
Regarding `O=C(O)COc1cc(Br)c(Br)c(Br)c1O`, the % elongation is 102% (inactive) and the z-score came out at 0.1. Moreover, the % elongation under setting [1] was determined as 92%.
For `CC(C)(C)C1C/C(=C/c2ccco2)C(=O)/C(=C/c2ccco2)C1` (stereo not given) the same measures were 76% (inactive), -3.3 and 189%.
For the compound `NS(=O)(=O)c1ccc(CCN(Cc2nc3ccsc3c(=O)[nH]2)Cc2nc3ccsc3c(=O)[nH]2)cc1`, the % elongation is 111% (inactive) and the z-score stood at 1.1. Besides, the % elongation under setting [1] came to 110%.
For `CCOc1ccccc1CNC(=O)Cn1ncc2c([nH]c3ccccc32)c1=O`, in that order: 102% (inactive), -0.4 and 103%.
`OC1CCN(C(=S)Nc2ccccc2)CC1`: the % elongation was 101% (inactive) and the z-score was 0. The % elongation under setting [1] is 100%.
As for `O=C(NN=c1c(=O)c2ccccc2c1=O)c1ccncc1`, the % elongation was 58% (active) and the z-score was -12.6. For the same compound, under setting [1], the % elongation turned out to be 54%.
Turning to `O=C(CSc1nnc(-c2ccncc2)n1-c1ccccc1)Nc1ccccc1`, the % elongation is 100% (inactive) and the z-score was -0.8. Further, the % elongation under setting [1] came out at 96%.
In the case of `CCn1c(C(C)C)n[nH]c1=S`, the % elongation is 103% (inactive) and the z-score was 0.6. The % elongation under setting [1] is 102%.
For `CCOc1ccc(NC(=O)c2c(NCc3cccc(OC)c3OC)sc3c2CCC3)cc1` the same measures were 108% (inactive), 0.4 and 114%.
For `CCSc1nsc(SCC)c1C(=O)O` the same measures were 88% (active), -1.5 and 96%.
For `CCC(Cc1ccccc1)NC(=O)c1ccco1` (stereo not given) the same measures were 99% (inactive), -0.3 and 100%.
For the compound `CCCC(=O)Nc1ccc(C(=O)CSc2nnc(Cc3ccccc3)o2)cc1`, the % elongation was 106% (inactive) and the z-score came to 0.3. Moreover, under setting [1], the % elongation was determined as 106%.
In the case of `CCN1CCN(C2=Nc3c(Cl)cc(Cl)c4cccc2c34)CC1`, the % elongation is 45% (inactive) and the z-score was determined as -6.5. Further, the % elongation under setting [1] came out at 247%.
For `CCN(CC(=O)Nc1ccc(S(=O)(=O)N2CCCC2)cc1)CC(=O)Nc1cccc(OC)c1`, in that order: 89% (active), -1.2 and 88%.
For `CC(=O)Oc1c[n+]([O-])n(-c2ccccc2)n1`, in that order: 97% (inactive), -0.6 and 100%.
Turning to `Cc1ccc(Cl)cc1NC(=O)C(C)n1nnc2sc(-c3ccccc3)cc2c1=O` (stereo not given), the % elongation is 65% (active) and the z-score was -6.8. Besides, the % elongation under setting [1] amounted to 65%.
For `CCOC(=O)c1cnc2c(C)cc(C)cc2c1Nc1ccc(N2CCOCC2)cc1`, the % elongation was 107% (inactive) and the z-score came to 0.5. The % elongation under setting [1] is 110%.
For `Cc1ccc(NC(=S)Nc2ccc(C)cc2)cc1` the same measures were 76% (active), -4.1 and 82%.
For `O=C(Cc1ccccc1)Nc1sc2c(c1C(=O)Nc1ccc(Br)cc1)CCC2` the same measures were 102% (inactive), -0.1 and 106%.

The values above are taken from PubChem BioAssay AID588519 (ICCB-Longwood Screening Facility, Harvard Medical School, 2011).
